In ChEMBL document CHEMBL2218924, “A broad activity screen in support of a chemogenomic map for kinase signalling research and drug discovery” (Biochem J, 2013):

target: Protein kinase C gamma type (Homo sapiens) (UniProt P05129); conditions: at 1 µM

| Compound | residual activity [%] |
| --- | --- |
| N#C/C(=C1/Nc2ccccc2S1)c1ccnc(NCCc2cccnc2)n1 | 95 |
| CC(C)c1nn(-c2c(Cl)cccc2Cl)c2nc(Cc3ccc(OCCO)cc3)[nH]c(=O)c12 | 94 |
| O=C(Nc1nc2ccccc2n1CCN1CCOCC1)c1cccc([N+](=O)[O-])c1 | 105 |
| N#Cc1c(NC(=O)c2cccc3ccccc23)sc2c1CCCC2 | 94 |
| Nc1nc(Nc2ccc(S(N)(=O)=O)cc2)nn1C(=O)c1c(F)cccc1F | 61 |
| O=C1NC(=O)C(c2cn(CCCO)c3ncccc23)=C1c1cnccn1 | 92 |
| CN([C@@H](Cc1ccc(OS(=O)(=O)c2cccc3cnccc23)cc1)C(=O)N1CCN(c2ccccc2)CC1)S(=O)(=O)c1cccc2cnccc12 | 99 |
| CC(C)[C@H](CO)Nc1nc(Nc2cc(N)cc(Cl)c2)c2ncn(C(C)C)c2n1 | 94 |
| O=C1NC(=O)C(c2cn(CCCn3ccnc3)c3ccccc23)=C1Nc1ccccc1 | 8 |

target: Protein kinase C gamma type (Homo sapiens) (UniProt P05129); conditions: at 10 µM

| Compound | residual activity [%] |
| --- | --- |
| N#C/C(=C1/Nc2ccccc2S1)c1ccnc(NCCc2cccnc2)n1 | 100 |
| O=S(=O)(NCCNC/C=C/c1ccc(Br)cc1)c1cccc2cnccc12 | 38 |
| O=C1Cc2c([nH]c3ccc(Br)cc23)-c2ccccc2N1 | 93 |
| CC(C)c1nn(-c2c(Cl)cccc2Cl)c2nc(Cc3ccc(OCCO)cc3)[nH]c(=O)c12 | 106 |
| CC(C)N(CCC(=O)c1ccc2ccccc2c1)Cc1ccccc1 | 85 |
| O=C(Nc1nc2ccccc2n1CCN1CCOCC1)c1cccc([N+](=O)[O-])c1 | 102 |
| Nc1nc(Nc2ccc(S(N)(=O)=O)cc2)nn1C(=O)c1c(F)cccc1F | 19 |
| O=C1C(Cl)=C(N2C(=O)CCC2=O)C(=O)c2ccccc21 | 77 |
| O=S(=O)(c1cccc2cnccc12)N1CCCNCC1 | 63 |
| O=C1NC(=O)C(c2cn(CCCO)c3ncccc23)=C1c1cnccn1 | 91 |
| CN([C@@H](Cc1ccc(OS(=O)(=O)c2cccc3cnccc23)cc1)C(=O)N1CCN(c2ccccc2)CC1)S(=O)(=O)c1cccc2cnccc12 | 99 |
| Nc1nccc(-c2c(-c3ccc(F)cc3)ncn2C2CCNCC2)n1 | 63 |
| CC(C)[C@H](CO)Nc1nc(Nc2cc(N)cc(Cl)c2)c2ncn(C(C)C)c2n1 | 80 |
| O=C1NC(=O)C(c2cn(CCCn3ccnc3)c3ccccc23)=C1Nc1ccccc1 | 2 |
